# According to ChEMBL document CHEMBL3433997, “St. Jude Leishmania screening dataset” (2016):
# Molecular target: Glucose transporter (Leishmania mexicana) (UniProt O61059)
# Assay: ST_JUDE_LEISH: Cytotoxicity at 2uM final concentration against transgenic Leishmania Mexicana promastigotes LmGT2 that are glucose transport deficient and complemented with the L. Mexicana glucose transporter 2. Activity is measured by DNA content using SYBR green in vitro
# Assay type: functional
row,SMILES,inhibition
1,C[C@H]1CN(Cc2cccc(-c3cc(CNC(=O)c4cccc(C(=O)c5ccc(Cl)c(Cl)c5)c4)ccc3F)c2)CCN1,1.43%
2,CN(C)CCNc1ncnc2c1[nH]c1ccc(Br)cc12,1.38%
3,Cc1ccccc1C(=O)NC(NC(=S)Nc1ccc([N+](=O)[O-])cc1)C(Cl)(Cl)Cl (stereo not given),0.22%
4,CC(=O)Nc1cccc(C(=O)Nc2cccc(-c3ccc(-c4nc5cccc(C)c5[nH]4)s3)c2)c1,0.43%
5,CC(C)NCc1ccc(-c2cccc(-c3nc4cc(C(F)(F)F)ccc4[nH]3)c2)cc1,4.16%
6,Clc1ccc(-c2csc3ncnc(Cl)c23)cc1,4.02%
7,CCn1c(-c2nonc2N)nc2c(-c3cccc(NC(=O)Nc4ccc5c(c4)CCC5)c3)ncc(OCCCN)c21,2.89%
8,CCC[C@@H]([C@@H](CC1CCCCC1)C(=O)N[C@H](C(=O)Nc1nccs1)[C@@H](C)OCc1ccccc1)N(O)C=O,2.53%
9,COc1ccc(OC)c(Cc2cnc3nc(N)[nH]c(=O)c3c2C)c1,5.15%
10,Nc1ccc2nc(C=Cc3ccc(Cl)cc3)[nH]c2c1,5.14%
11,C(=Cc1nc2ccccc2s1)c1ccc2c(c1)OCCO2,-2.03%
12,CCN(CCCN1CCCCC1)c1cc(C)nc(Nc2cc(Br)ccc2C)n1,-0.36%
13,O=C(NCCc1ccccc1F)c1ccc(N2CCN(c3ccncc3)CC2)cn1,8.65%
14,CS(=O)(=O)CCNCc1cccc(-c2cc3c(Nc4ccc5c(cnn5Cc5ccccc5)c4)ncnc3s2)c1,0.63%
15,COc1ccccc1CCNc1nc(C)cc(N[C@@H](Cc2ccccc2)C(=O)NCCCOC(C)C)n1,-0.1%
16,Fc1ccc(OC2CN(c3nccc(NCc4ccccc4Cl)n3)C2)cc1,-0.6%
17,CCCNC[C@@H](O)[C@H](Cc1ccccc1)NC(=O)c1cc2c3c(c1)c(CC)cn3CCS(=O)(=O)N2C,0.44%
18,COc1ccc(CN(C)CCCc2ccc(NC(=O)Cc3ccc4nc(-c5ccccc5)ccc4c3)cc2)cc1OC,6.65%
19,Nc1nonc1-c1nc2c(-c3cccc(Cl)c3)nccc2n1CCCNC(=O)Cc1ccc(Cl)cc1,0.42%
20,O=C(Nc1cccc(-c2cccc(-c3nc4ccccc4[nH]3)c2)c1)c1ccncc1,0.44%

row,SMILES,inhibition
1,O=S(=O)(c1cc2ccccc2s1)N(CCC(O)(C(F)(F)F)C(F)(F)F)Cc1cccc(O)c1,1.75%
2,COc1ccc(-c2cccc(NC(=O)c3cccc(C#N)c3)c2)cc1CN(C)CCO,5.5%
3,Cc1cc(N2CCOCC2)nc2ccc(NC(=O)c3cccc([N+](=O)[O-])c3)cc12,3.77%
4,CCOc1cc2ncnc(Nc3ccc(OCc4ccccc4OC)c(OC)c3)c2cc1OCC,0.35%
5,Cc1ccc2[nH]c(-c3ccccc3Nc3ccnc4cc(-c5nccs5)ccc34)nc2c1,1.35%
6,O=S(=O)(c1cc(Cl)ccc1Cl)N1CCCCC(c2ccc(C(F)(F)F)cc2)=N1,5.01%
7,CC(=O)Nc1ccc(C(=O)Nc2cccc(-c3cccc(-c4nc5ccccc5[nH]4)c3)c2)cn1,1.34%
8,COc1ccc(CNCc2ccc(-c3ccc(-c4nc5cc(C(F)(F)F)ccc5[nH]4)s3)cc2)cc1,2.4%
9,O=C(Nc1ccc(Cn2ncc(N3CCCNCC3)c(Cl)c2=O)cc1)Nc1cccc(SC(F)(F)F)c1,0.05%
10,Brc1cc(Br)c2c(c1)C(NCCCNc1nc3ncccc3[nH]1)CCN2 (stereo not given),73.5%
11,OC(CNc1ccnc(Nc2cccc(CCN3CCOCC3)c2)n1)c1ccccc1 (stereo not given),1.35%
12,Cc1noc(-c2cccs2)c1C(=O)NC(C)c1cccc2ccccc12 (stereo not given),0.18%
13,O=C(Nc1ccc(C(=O)Nc2cccc(C3=NCCN3)c2)cc1)Nc1ccc(C2=NCCN2)cc1,-0.6%
14,N#Cc1cccc(NC(=O)NC2CCN(CCCCCNC(=O)C3CC3c3ccc(Cl)c(Cl)c3)CC2)c1 (stereo not given),1.85%
15,COc1ccc2c(c1)ncn2-c1cc(OCc2ccncc2Br)c(C(N)=O)s1,2.35%
16,Oc1ccc2ncnc(Nc3ccc(OCc4cccc(F)c4)c(Cl)c3)c2c1,-1.78%
17,COc1cc(OC)cc(C(=O)Nc2nc(-c3ccccn3)cs2)c1,7.57%
18,CCc1ccc(-n2c(NC(=O)c3ccccc3)nc3ccc(S(=O)(=O)NC(C)C(C)C)cc32)cc1 (stereo not given),-1.72%
19,COc1ccc2nc3cc(Cl)ccc3c(NCCCCCCNc3c4ccc(Cl)cc4nc4ccc(OC)cc34)c2c1,9.4%
20,COc1ccccc1CCNc1nc(C)cc(N[C@@H](CC(C)C)C(=O)NCCc2ccccc2)n1,2.57%
